Screening results as filed in PubChem.
FECH inh: human FECH heme synthesis enzyme inhibition. P22830. purified FECH, Ni-mesoporphyrin absorbance 550 nm. calls only at 10 µM (by protocol). 20,000 compounds, 3.3% hits;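 active means enzyme reaction rate more than 3 SD below the solvent-only control wells on the same plate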;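 further: lower slope than DMSO wells means FECH inhibition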
The depositor's hits bear a star; i = inactive; + = active, no number. This is one part of a sample in which hits are shown more often than they occur.

SMILES	FECH inh
CN(C)c1nc(Nc2ccc(Cl)cc2)c2cnn(-c3ccccc3)c2n1	i
Cc1cc(CN(C)C(=O)c2coc(COc3cccc4cccnc34)n2)no1	i
CCCN1CCc2c(sc(NC(=O)c3ccc(S(=O)(=O)N4CCOCC4)cc3)c2C(=O)OC)C1	i
COc1ccc(C)cc1-n1cnnc1C1CC(=O)N(C)C1 (stereo not drawn)	i
O=C(c1ccco1)N1CCCN(c2nccc(N3CCCC(O)C3)n2)CC1 (stereo not drawn)	i
c1ccc(-n2nnnc2-c2cccc3[nH]ccc23)cc1	i
COc1ccccc1CNC(=O)c1[nH]cnc1C(=O)NCC(C)(C)C	i
Cc1ccccc1SCC(=O)N1[C@@H]2CC[C@H]1CNC(=O)C2	i
Cc1cccc(-n2c(CN3CCN(S(=O)(=O)c4cccs4)CC3)nc3cccnc32)c1	i
CCc1c(C)nc2ncnn2c1Sc1ccc(NC(C)=O)cc1	i
CCCCOc1ccc(CNC(=O)CN2C(=O)c3cccnc3Sc3ccccc32)cc1	+
Cc1cc(C)c2ncn(CCC(C)O)c(=O)c2c1 (stereo not drawn)	i
CCCNC(=O)c1ccc(Cn2c(=O)c3cc(OC)c(OC)cc3n(CC(=O)N(CC)CC)c2=O)cc1	i
